To fix the notation:
B1: PhoQ; a variant is named by its letters at X, in order, P23837 (parent)
chain: MKKLLRLFFPLSLRVRFLLATAAVVLVLSLAYGMVALIGYSVSFDKTTFRLLRGESNLFYTLAKWENNKLHVELPENIDKQSPTMTLIYDENGQLLWAQRDVPWLMKMIQPDWLKSNGFHEIEADVNDTSLLLSGDHSIQQQLQEVREDDDDAEMTHSVAVNVYPATSRMPKLTIVVVDTIPVELKSSYMVWSWFIYVLSANLLLVIPLLWVAAWWSLRPIEALAKEVRELEEHNRELLNPATTRELTSLVRNLNRLLKSERERYDKYRTTLTDLTHSLKTPLXXLQXXLRSLRSEKMSVSDAEPVMLEQISRISQQIGYYLHRASMRGGTLLSRELHPVAPLLDNLTSALNKVYQRKGVNISLDISPEISFVGEQNDFVEVMGNVLDNACKYCLEFVEISARQTDEHLYIVVEDDGPGIPLSKREVIFDRGQRVDTLRPGQGVGLAVAREITEQYEGKIVAGESMLGGARMEVIFGRQHSAPKDE

Whole data set: some 140,000 sequences, median “enrichment ratio after two sorts for PhoP signalling” near 0, cut for the highest 2% near 11. Shown is part of a subset that was picked to be rich in the highest values.

Variants of B1 are the subject of the assay. Description: enrichment ratio after two sorts for PhoP signalling (ratio (wild type AVST 3.29)); higher = more functional. The following applies: with PhoP (E. coli).
For the variant TSCL, the enrichment ratio was 19.6. Take RGCL: the enrichment ratio is no more than 0.25. The figure for SGGL is 6.41; for CSCS it is no more than 0.25. Regarding CSCL, the enrichment ratio is 16.1. The figure for NSCL is no more than 0.25. As for SGCL, the figure is 15.6; as for GGCL, 8.88. Turning to TGCL, the enrichment ratio is 22.4. The figure for PKNL is no more than 0.25. The figure for TSYE is no more than 0.25; for RGSH it is no more than 0.25. In the case of NMFD, the enrichment ratio was no more than 0.25. The figure for IIHI is no more than 0.25; for LILE it is no more than 0.25; for NHCE it is no more than 0.25. With NSGM, the enrichment ratio was no more than 0.25. For the variant HPWS, the enrichment ratio is no more than 0.25.

As to YHCL, the enrichment ratio was no more than 0.25. For GNNL, the enrichment ratio was 2.95. With GNCL, the enrichment ratio is 18.1.

With YSKR, the enrichment ratio is no more than 0.25. With RNAK, the enrichment ratio is no more than 0.25.

Regarding KKTM, the enrichment ratio was no more than 0.25.

As to GHTM, the enrichment ratio was no more than 0.25. As for ATWM, the figure is no more than 0.25; as for ATTI, 13.7. As to ADTM, the enrichment ratio is no more than 0.25.

Take ATPM: the enrichment ratio is 0.758. With ATTM, the enrichment ratio came to 16.6. The figure for ATTK is 10.4. As for ANTM, the enrichment ratio amounted to 44. As for ATTA, the figure is no more than 0.25. The figure for AITM is 23.3. Regarding GNTM, the enrichment ratio is 1.94.

Regarding GVVP, the enrichment ratio was no more than 0.25. With QMYN, the enrichment ratio is no more than 0.25.

On to EFPL, for which the enrichment ratio was no more than 0.25.

KIKD: the enrichment ratio is no more than 0.25. As for EALR, the figure is no more than 0.25; as for FKYT, no more than 0.25.

As to VDAS, the enrichment ratio was no more than 0.25.

EAHV: the enrichment ratio was no more than 0.25.

In the case of NFSK, the enrichment ratio is no more than 0.25.

As to DNFH, the enrichment ratio was no more than 0.25. The figure for KSWF is no more than 0.25; for QPWF it is no more than 0.25; for QGWF it is 18.8. As for FQWF, the figure is no more than 0.25. With QRWF, the enrichment ratio was no more than 0.25. Consider TKWF, for which the enrichment ratio was determined as 13.4. As for FFWF, the figure is no more than 0.25; as for HKWF, no more than 0.25; as for QKWF, 12.7. Consider VAKP, for which the enrichment ratio is no more than 0.25.

Consider YQPA, for which the enrichment ratio was no more than 0.25. For LESI, the enrichment ratio is no more than 0.25. As for MTAV, the enrichment ratio was determined as 7.37. The figure for AMKH is no more than 0.25; for VGAQ it is no more than 0.25. As for RNKK, the figure is no more than 0.25. The figure for WHKS is no more than 0.25; for HTKL it is no more than 0.25; for TMND it is 21.9. Regarding TMNS, the enrichment ratio stood at 7.25. Turning to NMNA, the enrichment ratio was no more than 0.25. With TMGD, the enrichment ratio stood at 3.55. The figure for TMTD is no more than 0.25; for TMNT it is 11.9; for TMPT it is no more than 0.25. TMNI: the enrichment ratio stood at 3.75. On to DMNA, for which the enrichment ratio was no more than 0.25. The figure for TMNA is 24.8; for TMAT it is 11.2. As for TMKT, the figure is no more than 0.25; as for AFCP, no more than 0.25; as for QIMN, no more than 0.25. On to YLAK, for which the enrichment ratio is no more than 0.25. The figure for NTVM is no more than 0.25; for PIIP it is no more than 0.25; for IRSI it is no more than 0.25. As for NCPV, the figure is no more than 0.25.

Take LVVW: the enrichment ratio is no more than 0.25. For the variant WDPT, the enrichment ratio is no more than 0.25. With YRQK, the enrichment ratio was no more than 0.25.

In the case of KMNF, the enrichment ratio was no more than 0.25. The figure for TMNG is 10.4. In the case of TMNF, the enrichment ratio came to 14.7. As for NMNN, the figure is no more than 0.25; as for TMHK, no more than 0.25. As for NNNF, the enrichment ratio was no more than 0.25. TMHG: the enrichment ratio stood at 13.3. With TMNN, the enrichment ratio amounted to 34. On to TMNL, for which the enrichment ratio is 5.04. The figure for DTAT is no more than 0.25; for HKAG it is no more than 0.25; for YDNA it is no more than 0.25. The figure for YEKP is no more than 0.25; for QHHY it is no more than 0.25; for MQFY it is no more than 0.25. As for QQHY, the figure is 21.2. Turning to MQFA, the enrichment ratio is no more than 0.25. Regarding MQPI, the enrichment ratio was no more than 0.25. The figure for MQHF is no more than 0.25; for SQHY it is no more than 0.25; for MQFM it is 12.3. KQFM: the enrichment ratio was no more than 0.25.

As for MQGD, the enrichment ratio is no more than 0.25. As for MQHY, the figure is 12.6; as for MQFD, 14.7; as for SYVF, 0.277. As for YEDQ, the enrichment ratio was no more than 0.25. The figure for WFMA is no more than 0.25; for HCRL it is no more than 0.25; for RTQY it is no more than 0.25. Consider VMWE, for which the enrichment ratio was no more than 0.25. The figure for AGDA is no more than 0.25; for MQRM it is no more than 0.25. As for MQAE, the figure is no more than 0.25; as for MQFQ, 11.9; as for MQFE, no more than 0.25.

As for MQWI, the enrichment ratio was found to be 14.4.

As for MQRV, the enrichment ratio is no more than 0.25. For the variant MQGM, the enrichment ratio is no more than 0.25. In the case of MQRA, the enrichment ratio is no more than 0.25. As for MQFS, the figure is 3.3.

With MQAV, the enrichment ratio was found to be 18.4.

For the variant MQWM, the enrichment ratio came out at 14.1.

With MQSK, the enrichment ratio is no more than 0.25. The figure for YMRM is no more than 0.25; for TCKP it is no more than 0.25; for RKYE it is no more than 0.25. On to RKAI, for which the enrichment ratio was no more than 0.25. As for SLME, the figure is 2.88; as for HFYE, no more than 0.25.

For GSHY, the enrichment ratio is no more than 0.25.

Regarding QNET, the enrichment ratio was no more than 0.25. Take QCSY: the enrichment ratio is no more than 0.25. Consider EMSY, for which the enrichment ratio was no more than 0.25. As for GCLP, the figure is 0.401; as for LLKQ, no more than 0.25; as for RVRE, no more than 0.25.

As to TLMQ, the enrichment ratio is no more than 0.25.

As for SSMQ, the enrichment ratio worked out at 11.5.

For SRMQ, the enrichment ratio is no more than 0.25.

Take VYMQ: the enrichment ratio was no more than 0.25.

VVHP: the enrichment ratio is no more than 0.25. The figure for SYMQ is no more than 0.25. As for FSMQ, the figure is 3.93; as for VVMQ, 13.3; as for KYMQ, no more than 0.25.

For the variant KLMQ, the enrichment ratio is no more than 0.25. For the variant SIMQ, the enrichment ratio was 33.3. With SLMQ, the enrichment ratio worked out at 11.8.

(Values after a collection of fitness landscapes (doi:10.1126/science.1257360).)
